This is an account of results in PubChem BioAssay (NCI).

This is part of a sample that, as a whole, favours compounds with a hit. Of some 79,000 tested, about 15% had one in any assay. The source made the active and inactive calls. No stated cut-off is given here; in the data, active means growth inhibition above about 70%; inactive means the rest.

One assay is described as follows: NCI Yeast Anticancer Drug Screen. Data for the bub3 strain (AID 167). The conditions noted are these: S. cerevisiae bub3 mutant strain, at 5.0 µM (retest, dose inferred, filed as 0.5), stronger effect = higher value. Put shortly:
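Steps: expose the mutant yeast strain to compound; grow alongside vehicle-treated cultures; measure growth; express inhibition against the vehicle cultures.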
Consider `O=C(N/N=C/c1ccccc1O)c1ccccc1-n1cccc1`, for which the growth inhibition is 41% (inactive).

With `O=C1CN(CCN2CCOCC2)CC(=O)N2Cc3ccccc3CN12`, the growth inhibition was 6% (inactive).

Turning to `CCC[CH2][Sn]([CH2]CCC)([NH]c1ncnc2[nH]cnc12)[NH]c1ncnc2[nH]cnc12`, the growth inhibition was 14% (inactive).

Regarding `Oc1ccc(Br)cc1C=Nc1c(NC2CCCCC2)oc2ccc(Br)cc12`, the growth inhibition is -12% (inactive).

On to `Cc1cc2c(C(C)C)c(O)c(O)c3coc(/c1=c1/c(C)cc4c(C(C)C)c(=O)c(=O)c5coc1c45)c32`, for which the growth inhibition is -3% (inactive).

Take `O=C1c2ccccc2C(=O)N1/N=C\c1ccccc1[N+](=O)[O-]`: the growth inhibition is -3% (inactive).

With `O[C@H](CNCCS)[C@@H](O)CNCCS`, the growth inhibition is -4% (inactive).

Regarding `C[C@]12CC[C@H](O)CC1=CC[C@@H]1C2CC[C@]2(C)C(=O)N(N)C(=O)CC12` (some centres not stated), the growth inhibition was 16% (inactive).

With `O=C(C(/C=N/C(=S)NCc1ccccc1)=C(/O)c1ccccc1)c1ccccc1`, the growth inhibition was 2% (inactive).

Consider `C=CC1(c2ccc(-c3ccccc3)cc2)OCCO1`, for which the growth inhibition was -22% (inactive).

As for `C=C1CC(COc2ccc3c(C)cc(=O)oc3c2)(c2ccccc2)OC1=O` (configuration not stated), the growth inhibition was 32% (inactive).

With `CN(C)CCCNc1c2ccccc2nc2ccc([N+](=O)[O-])cc12`, the growth inhibition is 11% (inactive).

Turning to `CN1CCC(OC(=O)c2ccc3ncccc3c2)CC1`, the growth inhibition was -4% (inactive).

On to `COc1ccc(/C=C2/C(=O)N(C(=O)c3ccccc3O)N=C2C)cc1OC`, for which the growth inhibition was 17% (inactive).

Consider `CC1([N+](=O)[O-])C(=O)C2(N3CCOCC3)CCCC2C1c1ccccc1` (configuration not stated), for which the growth inhibition is -12% (inactive).

Take `COc1ccc(C2=C(Cl)C(=O)N(c3ccc(C)cc3)C(=O)C2(Cl)Cl)cc1`: the growth inhibition is -7% (inactive).

Turning to `COc1ccnc(-c2cc(OC)cc(/C(N)=N/O)n2)c1`, the growth inhibition was -3% (inactive).

As for `Nc1ccccc1CCc1ccccc1`, the growth inhibition is 0% (inactive).

For `COC(=O)c1ccc(OCCC(=O)CCl)cc1`, the growth inhibition is 11% (inactive).

In the case of `CCCCCCCCCCCCS(=O)(=O)CC(Br)C(=O)c1ccco1` (configuration not stated), the growth inhibition is 43% (inactive).

On to `FC(F)(F)C(F)(F)C1(F)C(F)(F)C(F)(F)C(F)(F)C(F)(F)C1(F)F`, for which the growth inhibition was 3% (inactive).

`O=C(O)C(O)C(O)C(O)C(O)CO.[Ag]` (configuration not stated): the growth inhibition is 99% (active).

Staying with this assay, now noted: S. cerevisiae bub3 mutant strain, at 50.0 µM (retest, dose inferred, filed as 5.0), stronger effect = higher value.
With `CCc1ccc(/C(C)=N/NC(N)=S)cc1`, the growth inhibition is 92% (active).

`CC(C)/C=C1\CCOC1=O`: the growth inhibition is 4% (inactive).

For the compound `COc1c(C(=O)/C(=N/Nc2ccccc2)C(C)=O)c(O)c(OC)c2occc12`, the growth inhibition was 92% (active).

Consider `COc1ccc(CC/C(=N/O)c2ccccc2)cc1`, for which the growth inhibition was 90% (active).

For `CCOC(=O)C1(C#N)C(c2ccccc2)C1(C#N)C#N` (configuration not stated), the growth inhibition is 92% (active).

On to `COc1ccc(OC)c(/C=C/NC=O)c1`, for which the growth inhibition is -2% (inactive).

As to `CC(=O)Oc1ccc(-c2ccc(Br)cc2)cc1`, the growth inhibition was 94% (active).

On to `COC(=O)/C(C#N)=C/c1cc(OC)c(O)cc1Br`, for which the growth inhibition is 48% (inactive).

Consider `CCC(C1SC(=S)NC1=O)C1SC(=S)NC1=O` (configuration not stated), for which the growth inhibition is 6% (inactive).

Take `CCC(C)c1ccc(O)c(C(C)c2ccccc2)c1` (configuration not stated): the growth inhibition was 100% (active).

Take `C/C(=N\NC(=S)N1CCN(c2ccccc2)CC1)c1nccs1`: the growth inhibition was 99% (active).

With `COc1ccc2c(C(=O)c3ccccc3)c3[n+](cc2c1OC)CCc1cc2c(cc1-3)OCO2`, the growth inhibition is 24% (inactive).

In the case of `Cc1cccc(C[N+](C)(C)CCCO)c1C`, the growth inhibition is 1% (inactive).

As for `c1ccc(N=C2SC3=NCCN3C2=Nc2ccccc2)cc1`, the growth inhibition was 97% (active).

Consider `Cc1ccc(SCc2ccccc2Cl)nn1`, for which the growth inhibition was 34% (inactive).

With `CCCc1cc(=O)oc2c3c(c4c(c12)OC(C)(C)CC4)O[C@H](C)[C@H](C)C3=O`, the growth inhibition was 99% (active).

Turning to `CC1(C)COC(c2cccc(C(O)c3ccc(Cl)cc3)c2)=N1` (configuration not stated), the growth inhibition is 99% (active).

As for `CCOC(=O)c1cc(NC(=O)c2cc(NC(=O)c3cc(NC(=O)c4c(-c5ccccc5)noc4C)cn3C)cn2C)cn1C`, the growth inhibition is 46% (inactive).

For the compound `O=C(N/N=C/c1ccccc1O)c1ccccc1-n1cccc1`, the growth inhibition is 71% (active).

For `O=C1CN(CCN2CCOCC2)CC(=O)N2Cc3ccccc3CN12`, the growth inhibition is 35% (inactive).

As for `CCC[CH2][Sn]([CH2]CCC)([NH]c1ncnc2[nH]cnc12)[NH]c1ncnc2[nH]cnc12`, the growth inhibition is 95% (active).

Take `Oc1ccc(Br)cc1C=Nc1c(NC2CCCCC2)oc2ccc(Br)cc12`: the growth inhibition was 43% (inactive).

In the case of `Cc1cc2c(C(C)C)c(O)c(O)c3coc(/c1=c1/c(C)cc4c(C(C)C)c(=O)c(=O)c5coc1c45)c32`, the growth inhibition is 97% (active).

For `O=C1c2ccccc2C(=O)N1/N=C\c1ccccc1[N+](=O)[O-]`, the growth inhibition is 85% (active).

`O[C@H](CNCCS)[C@@H](O)CNCCS`: the growth inhibition was 17% (inactive).

For the compound `C[C@]12CC[C@H](O)CC1=CC[C@@H]1C2CC[C@]2(C)C(=O)N(N)C(=O)CC12` (some centres not stated), the growth inhibition was 93% (active).

Regarding `O=C(C(/C=N/C(=S)NCc1ccccc1)=C(/O)c1ccccc1)c1ccccc1`, the growth inhibition was 97% (active).

In the case of `C=CC1(c2ccc(-c3ccccc3)cc2)OCCO1`, the growth inhibition is -6% (inactive).

In the case of `C=C1CC(COc2ccc3c(C)cc(=O)oc3c2)(c2ccccc2)OC1=O` (configuration not stated), the growth inhibition is 30% (inactive).

Regarding `CN(C)CCCNc1c2ccccc2nc2ccc([N+](=O)[O-])cc12`, the growth inhibition was 59% (inactive).

`CN1CCC(OC(=O)c2ccc3ncccc3c2)CC1`: the growth inhibition was 2% (inactive).

As for `COc1ccc(/C=C2/C(=O)N(C(=O)c3ccccc3O)N=C2C)cc1OC`, the growth inhibition is 81% (active).

For the compound `CC1([N+](=O)[O-])C(=O)C2(N3CCOCC3)CCCC2C1c1ccccc1` (configuration not stated), the growth inhibition is 98% (active).

As to `COc1ccc(C2=C(Cl)C(=O)N(c3ccc(C)cc3)C(=O)C2(Cl)Cl)cc1`, the growth inhibition was 22% (inactive).

With `COc1ccnc(-c2cc(OC)cc(/C(N)=N/O)n2)c1`, the growth inhibition was 54% (inactive).

In the case of `Nc1ccccc1CCc1ccccc1`, the growth inhibition was 74% (active).

As to `COC(=O)c1ccc(OCCC(=O)CCl)cc1`, the growth inhibition is 67% (inactive).

Regarding `CCCCCCCCCCCCS(=O)(=O)CC(Br)C(=O)c1ccco1` (configuration not stated), the growth inhibition is 95% (active).

Consider `FC(F)(F)C(F)(F)C1(F)C(F)(F)C(F)(F)C(F)(F)C(F)(F)C1(F)F`, for which the growth inhibition was 4% (inactive).

For `O=C(O)C(O)C(O)C(O)C(O)CO.[Ag]` (configuration not stated), the growth inhibition is 98% (active).
